In the library only some 19% were active in any assay of this set; here they are far more common.
HT1080 IDH1KD tx = toxicity to HT-1080 IDH1 knockdown cells (counter line); HT-1080 IDH1 knockdown viability, ATP luminescence, 48 h; Potency, µM (doses to about 46.1 µM), actives largely listed as cytotoxic; actives 2% (n = 360,000); AID 686971
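Knockdown cells (IDH1KD HT-1080) received compounds 2 h after plating at 750 cells/well and were kept 48 h at 37 °C in 5% FBS RPMI. A CellTiter-Glo luminescence read gave % activity for curve fitting.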
TDP1 cell noCPT = qHTS for Inhibitors of human tyrosyl-DNA phosphodiesterase 1 (TDP1): qHTS in cells in absence of CPT | DT40 Tdp1-/- hTDP1 cells, no CPT, ATP luminescence, 48 h | Potency, µM (titrated, usually from 46.2 µM), actives largely listed as inhibitors | AID 686978, 2013 | actives 15% (n = 420,000); note: nearly all actives have a fitted effect of over 55% in size
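Chicken DT40 Tdp1-/- cells complemented with human TDP1, screened without camptothecin (DMSO vehicle only), 400 cells/well. Compounds pin-transferred, cells incubated at 37 °C for at least 48 hr. Growth read as ATP-dependent luminescence (CellTiter-Glo, 30 min at RT).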
IL1B secr inh = inflammasome signaling inhibition, IL-1 beta readout | THP-1 LPS/ATP IL-1B secretion, AlphaLISA, 16 h; stronger effect = lower value | activity change, % at 57.5 µM | actives 4.7% (n = 360,000); in the data active = activity change below about -50%; inconclusive = mostly about -30% to -49%
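THP-1 cells pretreated 1 hr with compounds (up to 57.5 uM final), then stimulated with LPS (250 ng/mL final) plus ATP (1.25 mM final); secreted IL-1B measured by AlphaLISA after 16 hr, decreased signal indicating inhibition.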
TDP1 cell CPT = DT40-hTDP1 cell growth loss with CPT | Potency, µM (doses to about 46.2 µM), usual class: inhibitors | chicken DT40 Tdp1-/-;hTDP1 cells + 20 nM CPT, ATP luminescence, 48 h | actives 12% (n = 420,000) | AID 686979; note: nearly all actives have a fitted effect of over 55% in size
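Chicken DT40 Tdp1-/- cells complemented with human TDP1, 400 cells/well, exposed to compounds plus 20 nM camptothecin for at least 48 h at 37 C; viability read as ATP content by CellTiter-Glo luminescence.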
HT1080-NT tox = kills 2HG-producing HT-1080-NT fibrosarcoma cells; HT-1080-NT fibrosarcoma viability, CellTiter-Glo ATP luminescence, 48 h; actives 1.6% (n = 360,000); Potency, µM (doses to about 46.1 µM), most hits filed as cytotoxic;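 note: NT is the 2HG producing partner of a matched IDH1 knockdown line; nearly all actives have a fitted effect of over 55% in size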
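Read-out is CellTiter-Glo luminescence after 10 minutes at room temperature, following 48 hours' compound treatment of HT-1080-NT cells (750 cells/well, RPMI, 5% FBS, 37 degrees C).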
Each line names hits and unclear results; the compound was inactive in the other large screens; ! = not confirmed by another sample. Unless noted, calls come from the whole dose curve; as a rule, active = well fitted curve in the direction sought with a large enough effect; inconclusive = small, poorly fitted or top-dose-only effect, or another doubt; inactive = no such curve, though single readings can be large; an effect the other way counts as inactive or inconclusive.

COc1nnc(-c2ccc(N3CCCCC3)c(NC(=O)C3CCCCC3)c2)c2ccccc12	TDP1 cell noCPT inconclusive
CC(Oc1ccc(Br)cc1)C(=O)Nc1cc(Cl)ccc1N1CCN(C)CC1 (configuration not stated)	HT1080 IDH1KD tx 20.6µM, TDP1 cell noCPT inconclusive, IL1B secr inh -86.2, TDP1 cell CPT inconclusive, HT1080-NT tox 13µM
O=C(O)CC1CCC(=C(Cl)Cl)C1 (configuration not stated)	HT1080 IDH1KD tx inconclusive, TDP1 cell noCPT 2.9µM, IL1B secr inh -74, TDP1 cell CPT 1µM, HT1080-NT tox inconclusive
CCCc1[nH]nc2c1C(c1ccc(O)c(OC)c1)C(C#N)=C(N)O2 (configuration not stated)	IL1B secr inh -67
CN(CC1CCCO1)S(=O)(=O)c1ccc(C(=O)Nc2ccccc2F)cc1 (configuration not stated)	TDP1 cell noCPT inconclusive
COc1ccccc1N1CCN(c2ncnc3c2cnn3C)CC1	TDP1 cell noCPT 18.4µM, TDP1 cell CPT inconclusive (no result: HT1080 IDH1KD tx, IL1B secr inh, HT1080-NT tox)
Cc1ccc(NC(=S)Nc2ccccn2)c(C)c1	TDP1 cell noCPT 5.2µM, TDP1 cell CPT 3.7µM, HT1080-NT tox inconclusive
COc1cc(NC(=O)c2ccno2)cc(C(=O)Nc2cccc(C(F)(F)F)c2)c1	TDP1 cell noCPT 16µM, TDP1 cell CPT inconclusive
Clc1ccc(N=c2ssnc2Cl)nc1	TDP1 cell noCPT 2.6µM, TDP1 cell CPT 3.3µM
COc1ccc(S(=O)(=O)N2CCOCC2)cc1NC(=O)COC(=O)C1CC2CCCC(C1)C2=O (configuration not stated)	none
CC(=O)Nc1ccccc1-c1nc(CNC(=O)c2ccc(-c3ccccc3F)cc2)c(C)o1	none (no result: HT1080 IDH1KD tx, IL1B secr inh, HT1080-NT tox)
CNC[C@H](O)c1ccc(O)c(O)c1	TDP1 cell noCPT 11.9µM!, IL1B secr inh inconclusive, TDP1 cell CPT 8.41µM!
O=c1cc(NS(=O)(=O)c2ccccc2)nc(SCc2ccc(Cl)cc2)[nH]1	IL1B secr inh -56
O=C(NCc1ccc2c(c1)OCO2)c1ccc(CS(=O)Cc2ccc(Cl)cc2)o1 (configuration not stated)	IL1B secr inh -69
COC(=O)C1=CN(c2ccc(F)cc2)C=C(C(=O)OC)C1c1ccc([N+](=O)[O-])cc1	TDP1 cell noCPT inconclusive, TDP1 cell CPT inconclusive
COc1ccc(NC(=O)C(=O)N/N=C/c2cc(C)n(-c3cccc(Cl)c3Cl)c2C)c(OC)c1	TDP1 cell noCPT inconclusive, IL1B secr inh inconclusive, TDP1 cell CPT inconclusive
CCc1cc(C(=O)N2CCCC(CNC(=O)c3ccc(-c4ccccc4)cc3)C2)no1 (configuration not stated)	TDP1 cell noCPT 16.4µM, TDP1 cell CPT inconclusive
O=c1c([N+](=O)[O-])c(NCCN2CCCCCC2)c2ccccc2n1-c1ccccc1	none
C#CCCOC(=O)N1C2=NC(C(=O)OC)=C(C(=O)OC)[C@@H]3N(C)c4ccccc4[C@]23C[C@H]1C(=O)OC	none
CC(C)CN(C(=O)CSc1nnc(-c2cccs2)n1C1CC1)C1CCS(=O)(=O)C1 (configuration not stated)	none
Cc1ccc(F)cc1C(=O)N1CCCC(c2cc(C(=O)NCc3ccc(F)cc3)no2)C1 (configuration not stated)	TDP1 cell noCPT 15µM, IL1B secr inh inconclusive, TDP1 cell CPT inconclusive
O=[N+]([O-])c1cccc(C=NNc2ccc3ccccc3n2)c1O	HT1080 IDH1KD tx inconclusive, TDP1 cell noCPT 5.8µM, TDP1 cell CPT 5.2µM
COc1ccc(O)c(/C=N/NC(=O)c2ccc(CSc3nc(C)cc(C)n3)cc2)c1	HT1080 IDH1KD tx inconclusive, TDP1 cell noCPT 2.91µM, TDP1 cell CPT 4.61µM, HT1080-NT tox inconclusive
COc1ccc(C(=O)NCCn2cc(SCC(=O)NCCc3ccc(OC)c(OC)c3)c3ccccc32)cc1	TDP1 cell noCPT 16µM, TDP1 cell CPT 18µM (no result: HT1080 IDH1KD tx, IL1B secr inh, HT1080-NT tox)
NCCCN(Cc1ccc(Cl)cc1)c1ccc(Br)cn1	HT1080 IDH1KD tx 11µM, TDP1 cell noCPT 7.9µM, TDP1 cell CPT 10µM, HT1080-NT tox inconclusive (no result: IL1B secr inh)
CN(C)c1ccc(C2CC(c3cccc(NS(C)(=O)=O)c3)=NN2C(=O)c2ccccc2)cc1 (configuration not stated)	TDP1 cell noCPT inconclusive, IL1B secr inh -58
CCN(CC)c1ccc(NC(=O)CN2CCN(c3ccccc3OC)CC2)cc1	TDP1 cell noCPT 16µM, TDP1 cell CPT 21µM (no result: HT1080 IDH1KD tx, IL1B secr inh, HT1080-NT tox)
COCC(=O)N1CCC[C@@]2(CCN(c3ccccn3)C2)C1	none (no result: HT1080 IDH1KD tx, IL1B secr inh, HT1080-NT tox)
